Source: PubChem
NadD inh = NadD (S. aureus) enzyme inhibition; AID 602399; inhibition, % at 20 µM; purified NadD enzyme, colorimetric absorbance read-out; 360,000 compounds, 0.78% hits; in the data active = inhibition above about 26%
rCAG RNA binder = binds r(CAG) RNA repeats; r(CAG) RNA repeat, TO-PRO-1 dye displacement fluorescence; inhibition, % at 3 µM; 370,000 compounds, 1.3% hits;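 active = inhibition above the plate cutoff, the mean of all test compounds on that plate plus 3 SD, cut at about 35% in these data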;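 note: 0% = DMSO alone and 100% = 100 µM mitoxantrone as full dye displacement; higher means more dye released from RNA so lower well fluorescence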
bovine MsrA act = bovine methionine sulfoxide reductase A activation | purified bovine MsrA, absorbance read-out | activation, % at 10.6 µM | 360,000 compounds, 0.3% hits | AID 602163; in the data active = activation above about 7.5%;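 note: 0% = vehicle and 100% = reference activator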
MsrA inh = inhibitors of bovine MsrA; purified bovine MsrA, absorbance read-out; 360,000 compounds, 0.75% hits; AID 651718; inhibition, % at 15.5 µM;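 note: 0% = vehicle wells with enzyme and 100% = reference inhibitor wells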
NadD inh conf = NadD (S. aureus) inhibition, single concentration confirmation. AID 624309. purified S. aureus NadD, colorimetric enzyme assay. 2,000 compounds, 13% hits. inhibition, % at 20 µM. shares compounds with NadD inh; in the data active = inhibition mostly above about 42%, no sharp cut-off; inactive = mostly below about 42%
MsrA inh confirm = confirmation of bovine MsrA inhibitors; AID 651822; shares compounds with MsrA inh; purified bovine MsrA, absorbance read-out; inhibition, % at 15.5 µM; 2,300 compounds, 41% hits;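 note: coupled to thioredoxin reductase with NADPH and selenocystamine and DMSO as substrate; 0% = vehicle only and 100% = full effect of reference inhibitor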
rCAG bind conf = r(CAG) RNA repeat binding, confirmation; TO-PRO-1 dye displacement fluorescence; shares compounds with rCAG RNA binder; 4,300 compounds, 70% hits; inhibition, % at 3 µM;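 active = inhibition above a per-plate cutoff, the mean inhibition of sample wells plus 3 SD, cut at about 35% in these data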;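 note: loss of TO-PRO-1 fluorescence as compound displaces dye from 1x1 AA loop RNA; 0% = DMSO only wells and 100% = 100 µM mitoxantrone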
dCAG dye counter = disrupts DNA CAG TO-PRO-1 complex, flagging rCAG hits. shares compounds with rCAG RNA binder. d(CAG) DNA oligo TO-PRO-1 dye displacement, fluorescence. inhibition, % at 3 µM. 4,300 compounds, 94% hits;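 active = inhibition above its plate's cutoff, the mean test-well inhibition plus 3 SD, cut at about 4.8% in these data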;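 note: 0% = DNA dye mix with DMSO and 100% = 100 µM mitoxantrone; hits displace the dye from DNA and so lower well fluorescence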
Active calls of the source: *; nt = no result shown; ! = not active in a repeat. Compounds with a hit are over-represented: about 2.7% of the library has one in this group of screens. Cut-off read from the data, not from the text of the source, unless noted: active = inhibition above about 4.5%; inactive = the rest.

SMILES | NadD inh | rCAG RNA binder | bovine MsrA act | MsrA inh | MsrA inh confirm | others
CSc1nc(N)c(N=Nc2ccc([As](=O)(O)O)cc2)c(=O)[nH]1 | -0.2 | -1.0 | -6.0 | 81.8* | 85.7*
COc1ccc(-c2cc(=Nc3cccc(C(=O)O)c3)c3cc(C)ccc3o2)cc1 | 6.9 | 11.1 | -4.0 | 2.1 | nt
O=C1N[C@H](Cc2ccccc2)C(=O)N2[C@@H]3[C@H](C[C@@H]12)c1ccccc1N3OOSc1ccccc1 | 4.8 | 2.6 | -1.2 | -1.7 | nt
N/C(=N\N=C/c1ccc(-c2ccc(O)c(C(=O)O)c2)o1)N[N+](=O)[O-] | 3.8 | 57.5* | -3.7 | 5.2* | 4.7* | rCAG bind conf=66.8*;dCAG dye counter=28.4*
CCCCn1c(=O)c(C=Nc2ccc(Cl)cc2)c(O)n(Cc2ccco2)c1=O | 2.7 | 10.4 | -4.4 | 1.8 | nt
O=c1[nH]c(=S)n(-c2ccccc2)c(O)c1C=NCCN1CCNCC1 | -3.6 | -0.5 | -3.8 | 5.4* | 1.8
CCN(CC)c1ccc(/C=C2\C(=O)NC(=O)N(Cc3ccco3)C2=O)cc1 | 11.7 | 24.5 | -5.5 | 3.7 | nt
CN1C(=O)N(C)C(=O)C2(Sc3ccccc3C2=O)C1=O | -0.7 | -0.9 | -2.2 | 58.9* | 0.9
Cc1cc2c(C(C)C)c(O)c(O)c(C=O)c2c(O)c1-c1c(C)cc2c(C(C)C)c(O)c(O)c(C=O)c2c1O | 50.3* | 97.2* | -3.6 | 0.4 | nt | rCAG bind conf=94.4*;dCAG dye counter=80.9*
C/C(=N\NC(N)=O)c1c(O)n(C)c(=O)n(C)c1=O | -9.6 | 0.9 | -0.8 | 0.7 | nt
CC(=O)Nc1ccc(N=Cc2c(O)n(Cc3ccco3)c(=O)[nH]c2=O)cc1 | 3.9 | 8.2 | -3.6 | 5.2* | 6.0*
CC1=CC(=C2C(=O)NC(=O)NC2=O)C=C(C(F)(F)F)N1C(C)C | 10.2 | -0.2 | -5.3 | 4.9* | 2.4
CN(C)c1ccc(C=C2C(=O)NC(=S)NC2=O)cc1[N+](=O)[O-] | -4.2 | -0.9 | -8.1 | 7.3* | 2.7
COc1ccc(-n2nnnc2C(c2cccc3ccccc23)N2CCC3(CC2)C(=O)NCN3c2ccccc2)cc1 (stereo not given) | 23.8 | 13.1 | -3.9 | -0.8 | nt
Oc1ccccc1C1NCc2ccccc2-n2cccc21 (stereo not given) | -1.5 | 0.4 | -8.4 | 0.3 | nt
O=C1NC(=O)N(Cc2cccs2)C(=O)/C1=C/c1ccc(N2CCOCC2)cc1 | 7.0 | 11.4 | -7.9 | 4.7* | 3.2
O=C1NC(=O)N(CC2CCCO2)C(=O)/C1=C/c1cccs1 (stereo not given) | -1.1 | 6.0 | -3.2 | 1.3 | nt
O=c1[nH]c(=O)n(Cc2ccc(F)cc2)c(O)c1C=NCCCn1ccnc1 | -5.7 | -0.1 | -1.7 | 1.1 | nt
CCc1ccc(-n2c(O)c(/C=N/NC(=O)c3ccncc3)c(=O)[nH]c2=O)cc1 | 1.2 | 8.1 | -6.2 | 4.7* | 4.6*
COc1ccccc1-n1c(O)c(C=Nc2c(C)n(C)n(-c3ccccc3)c2=O)c(=O)[nH]c1=O | 2.2 | -0.3 | -4.0 | 5.4* | 4.8*
CN1OC[C@@H]2CN[C@H](c3ccc(Br)cc3)C[C@@H]21 | 6.2 | 4.2 | -2.1 | -0.8 | nt
Cc1ccc2c(c1)C1C[N+](C)(CC(=O)c3ccc(Cl)cc3Cl)CCC1N2C(=O)c1ccc(F)cc1 (stereo not given) | 22.1 | 12.8 | -0.6 | -0.1 | nt
CC(Cc1ccc(O)cc1)NCC(O)c1ccc(O)c(O)c1 (stereo not given) | 13.2 | 29.9 | -5.9 | 0.5 | nt
COc1ccc(/C=N/N=C(/N)N[N+](=O)[O-])c(OC)c1 | 8.9 | 3.0 | -5.0 | 7.9* | 5.6*
COc1ccc2c(C)c(CC(=O)N3C[C@H]4C[C@@H](C3)c3cccc(=O)n3C4)c(=O)oc2c1 | 3.4 | -0.1 | -3.4 | 1.8 | nt
SMILES | NadD inh | rCAG RNA binder | bovine MsrA act | MsrA inh | MsrA inh confirm | others
COc1ccc(-c2ccc3c(c2)CN(c2cccc(Cl)c2)Cc2cnnn2-3)cc1 | 7.9 | 8.8 | 0.3 | -1.7 | nt
O=c1[nH]c(O)c(C=Nc2ccc(F)c(Cl)c2)c(=O)[nH]1 | -1.6 | 0.2 | -3.6 | 2.4 | nt
COc1cc(C(=O)NN=Cc2ccc(N(CCCl)CCCl)cc2)cc(OC)c1OC | 5.6 | 10.1 | -5.8 | 5.2* | 4.4
CC(C)c1ccc(N2C(=O)NC(=O)/C(=C/C=C/c3ccco3)C2=O)cc1 | 7.8 | 54.3* | -3.8 | 0.0 | nt | rCAG bind conf=29.1;dCAG dye counter=9.4*
Cc1cccc(N2C(=O)/C(=C/c3ccc(N4CCN(C)CC4)o3)C(=O)NC2=S)c1C | 5.9 | 49.4* | -13.2 | 1.7 | nt | rCAG bind conf=54.6*;dCAG dye counter=25.7*
C/C(=N\N(C)c1ccccc1)c1c(O)[nH]c(=O)[nH]c1=O | -1.4 | -2.5 | -3.6 | 3.0 | nt
COc1ccc(-c2cc(=NCCCCCC(=O)O)c3cc(C)ccc3o2)cc1 | 8.4 | 1.0 | -8.0 | 6.3* | 7.0*!
CC1CC2(C)C(CCC3C2CCC2(C)C(OP(=O)(N4CC4)N4CC4)CCC32)CC1=O (stereo not given) | 1.6 | 4.4 | -0.8 | 0.7 | nt
CCOP(=O)(Nc1ccc2c(c1)C(=NNC(N)=S)c1ccccc1-2)OCC | 1.8 | 8.3 | -1.2 | 15.1* | 10.8*
COc1cc(C=C2C(=O)NC(=O)NC2=O)ccc1O | -2.0 | -5.0 | -0.5 | 3.2 | nt
CCCCN1C(=O)/C(=C/c2ccc(N(C)C)cc2)C(=O)N(Cc2ccco2)C1=O | 34.4* | 54.4* | -4.7 | 5.3* | 5.5* | rCAG bind conf=32.6;dCAG dye counter=10.1*
Nc1ccccc1Cl | -0.7 | 0.7 | -5.6 | -0.2 | nt
N#CC1c2ccccc2-n2nncc2CN1Cc1cc(Cl)cc(Cl)c1 (stereo not given) | 3.9 | 4.3 | 1.7 | -0.2 | nt
O=c1[nH]cnc2nc(-c3ccc(N(CCCl)CCCl)cc3)[nH]c12 | -4.5 | 3.9 | -2.8 | 5.1* | 2.0
COc1ccc(N=Nc2c(O)[nH]c(=S)[nH]c2=O)cc1 | -3.8 | -10.6 | -4.3 | 0.0 | nt
Cc1cc(OCC(=O)NC(Cc2ccc(Cl)cc2)C(=O)O)c2c3c(c(=O)oc2c1)CCCC3 (stereo not given) | -0.5 | 63.2* | -8.3 | 0.4 | nt | rCAG bind conf=65.7*;dCAG dye counter=26.6*
COC1C(OC(=O)c2ccc(C)[nH]2)C(O)C(Oc2ccc3c(O)c(NC(=O)c4ccc(O)c(CC=C(C)C)c4)c(=O)oc3c2Cl)OC1(C)C (stereo not given) | 31.4* | 77.2* | -9.0 | 0.4 | nt | NadD inh conf=50.4*;rCAG bind conf=89.0*;dCAG dye counter=69.6*
COc1cc(/C=C2\C(=O)NC(=O)N(CCc3ccc(F)cc3)C2=O)ccc1O | 0.9 | 43.4* | -13.2 | 7.6* | 4.3 | rCAG bind conf=5.0;dCAG dye counter=1.2
O=C1Nc2ccccc2/C1=C/c1cnc[nH]1 | -6.2 | 0.8 | -3.2 | 6.4* | 4.2
C[n+]1c(-c2ccccc2)c2cc(N)ccc2c2ccc(N)cc21 | 19.3 | 41.4* | 3.6 | 43.5* | 34.4* | rCAG bind conf=49.2*;dCAG dye counter=62.7*
COc1ccc(OC)c(-n2c(O)c(C=Nc3c(C)n(C)n(-c4ccccc4)c3=O)c(=O)[nH]c2=O)c1 | 8.5 | -1.3 | -4.1 | 4.0 | nt
COc1ccc2c(C)c(CC(=O)N3C[C@H]4C[C@@H](C3)c3cccc(=O)n3C4)c(=O)oc2c1C | 8.2 | -1.2 | -4.4 | 4.9* | 2.4
COc1cc2c(cc1O)C[C@H]1c3c(cc(O)c(OC)c3-2)CCN1C | 3.9 | 2.6 | -3.8 | 21.1* | 9.2*
C=C(C)CSc1nnc([C@@H](N)Cc2ccccc2)o1 | -5.8 | -4.3 | -2.5 | 0.4 | nt
